BLM inh: blocks DNA unwinding by human BLM helicase; P54132; recombinant BLM DNA unwinding, fluorescence dequenching; Potency, µM (highest dose often 56.1 µM), inactives show at the highest dose activity change, negative = inhibition, hits mostly inhibitors; hit rate 0.2% among 350,000;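 also: plate controls were vehicle for no effect and no enzyme for full effect; nearly all actives have a fitted effect of over 35% in size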
TRb SRC2 PPI: disrupts binding of human TR beta to SRC2. hit rate 0.065% among 280,000. TRbeta-SRC2 peptide binding, fluorescence polarization; receptor liganded with 1 µM T3. Potency, µM (titrated, usually from 106 µM), without a hit: top-dose activity change, negative = inhibition, usual class: inhibitors;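 also: plate controls were bound peptide for no effect and peptide without receptor for full effect; nearly all actives have a fitted effect of over 50% in size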
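A fluorescence polarization screen tested compounds at multiple concentrations against complex formation between 0.6 uM TRb ligand-binding domain and 20 nM Texas Red SRC2 peptide, with 1 uM T3 present; readout after 5 hr.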
TR SRC2 fluor cs: Texas Red fluorescence interference in TRb-SRC2 counter-screen; hit rate 0.29% among 280,000; TRb/SRC2 Texas Red total fluorescence interference; Potency, µM (series often up to 106 µM), for the others: at the highest dose fluorescence change, negative = quenching; AID 1479; active = well fitted curve in either direction with a large enough effect; inconclusive = small, poorly fitted or top-dose-only effect
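Human TRb ligand-binding domain at 0.6 uM with 20 nM Texas Red SRC2 peptide in Tris buffer containing 1 uM T3 and 5% DMSO, incubated with compound 5 h at ambient temperature. Total fluorescence (555/632 nm) calculated as parallel + 2 × perpendicular.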
RECQ1 inh-1: RECQ1 (human) helicase inhibition. P46063. RECQ1 DNA unwinding, red fluorescence kinetic read. Potency, µM (top dose mostly 57.3 µM), for inactives: at the top dose activity, negative = inhibition, most hits filed as inhibitors. hit rate 0.54% among 240,000;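 also: plate controls were vehicle for no effect and no enzyme for full effect; nearly all actives have a fitted effect of over 30% in size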
Target sequence (P46063 whole entry, looked up): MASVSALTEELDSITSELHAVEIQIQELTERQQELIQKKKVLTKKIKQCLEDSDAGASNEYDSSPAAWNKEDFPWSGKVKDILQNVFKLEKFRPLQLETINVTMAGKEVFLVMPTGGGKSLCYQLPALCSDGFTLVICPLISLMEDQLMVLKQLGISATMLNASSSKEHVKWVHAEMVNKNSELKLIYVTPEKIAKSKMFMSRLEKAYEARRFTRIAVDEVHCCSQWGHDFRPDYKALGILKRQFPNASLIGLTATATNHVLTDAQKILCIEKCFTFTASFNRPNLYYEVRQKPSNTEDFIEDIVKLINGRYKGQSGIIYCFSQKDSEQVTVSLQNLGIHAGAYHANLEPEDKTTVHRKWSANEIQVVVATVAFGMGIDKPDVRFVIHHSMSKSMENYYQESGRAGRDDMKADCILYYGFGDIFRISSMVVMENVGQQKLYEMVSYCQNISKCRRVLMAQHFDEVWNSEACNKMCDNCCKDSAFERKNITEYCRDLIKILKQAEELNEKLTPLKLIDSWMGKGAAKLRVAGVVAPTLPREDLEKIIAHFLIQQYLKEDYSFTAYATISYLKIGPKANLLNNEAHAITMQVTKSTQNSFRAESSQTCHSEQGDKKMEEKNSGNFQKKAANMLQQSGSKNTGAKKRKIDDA
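50 nM RECQ1T1 preincubated 15 min with compound in Tris pH 8.0 buffer with MgCl2, DTT, Tween-20 and 2.5 ug/ml poly(dI-dC); started with 200 nM TAMRA/BHQ-2 forked duplex and 2 mM ATP. Unwinding read as fluorescence (525/598 nm), two reads 2 h apart.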
RECQ1 conf: confirmation of human RECQ1 helicase inhibitors | hit rate 28% among 610 | AID 2708 | Potency, µM (series often up to 229 µM), without a hit: at the top dose activity change, negative = inhibition, most hits filed as inhibitors | RECQ1 helicase DNA unwinding, fluorescence | shares compounds with RECQ1 inh-1; also: nearly all actives have a fitted effect of over 45% in size
ADP FP counter: counter-screen for RECQ1 inhibitors: ADP displacement | shares compounds with RECQ1 inh-1 | ADP fluorescence polarization displacement counterscreen | Potency, µM (series often up to 228 µM), for the others: top-dose activity change, negative = inhibition, usual class: inhibitors | hit rate 27% among 530 | AID 2711; also: nearly all actives have a fitted effect of over 45% in size
RECQ1 inh-2: confirmation of human RECQ1 helicase inhibitors; shares compounds with RECQ1 inh-1; recombinant RECQ1 DNA unwinding, red fluorescence; Potency, µM (series often up to 119 µM), for the others: at the top dose activity, negative = inhibition, hits mostly inhibitors; hit rate 15% among 1,100; also: nearly all actives have a fitted effect of over 50% in size
An asterisk follows results filed as active; i = inactive; ? = inconclusive; · = no result given; + = active, no number; ! = a repeat was not active; [ ] = remark or other dose. An excerpt weighted towards active compounds, which were near 0.64% of everything screened. Unless noted, calls follow the shape of the dose curve; as a rule, active = well fitted curve in the direction sought with a large enough effect; inconclusive = small, poorly fitted or top-dose-only effect, or another doubt; inactive = no such curve, though single readings can be large; an effect the other way counts as inactive or inconclusive. Unless noted, % is scaled to controls: 0 for no effect and ±100 for the full control effect; potency is read from the fitted curve at half-maximal effect.

SMILES | BLM inh | TRb SRC2 PPI | TR SRC2 fluor cs | RECQ1 inh-1 | RECQ1 conf | ADP FP counter | RECQ1 inh-2
Cc1cc(C)n(-c2nc3ccccc3nc2N2CCN(c3cccc(C(F)(F)F)c3)CC2)n1 | -9% | -3% | 0% | · | · | · | ·
O=C(CSc1n[nH]c(-c2ccc(S(=O)(=O)N3CCCCC3)cc2)n1)Nc1nccs1 | -6% | 1% | -2% | i | -6% | 25% | ·
COc1cccc(Nc2nc(N)c([N+](=O)[O-])c(NCc3ccccc3)n2)c1 | ? | 5% | -2% | ? | · | · | 50µM*
COc1ccccc1NC(=S)NC(=O)/C=C/c1ccco1 | -19% | -9%[53 µM] | -3%[53 µM] | ? | · | · | ?
c1ccc2c(Nc3ccc4c(c3)OCCO4)c3c(nc2c1)CCC3 | 4% | -1% | 2% | ? | · | · | -12%
Cc1noc(C)c1-c1ccc2ncnc(NCc3ccc(C(F)(F)F)cc3)c2c1 | -4% | 4% | -2% | i | · | · | ·
O=C(O)CC/C(=N/NC(=O)c1cn(-c2ccccc2)nc1-c1ccccc1)C(=O)O | 7% | -11% | -1% | i | 3% | -7% | ·
CCCCCCCCCCCC[N+](C)(C)C | · | 8%[201 µM] | -2%[201 µM] | · | · | · | ·
CCN1/C(=C/C=C/C=C/C=C/c2sc3ccccc3[n+]2CC)Sc2ccccc21 | 0% | · | · | · | · | · | ·
O=C(C1CCN(S(=O)(=O)c2cccc3nonc23)CC1)N1CCN(c2cccc(Cl)c2)CC1 | -7% | -1% | -2% | · | · | · | ·
Oc1ccc(C(c2ccc(O)cc2)C(Cl)(Cl)Cl)cc1 | · | 2%[201 µM] | -1%[201 µM] | · | · | · | ·
Cc1ccc(Nc2nc(N)c([N+](=O)[O-])c(NCc3ccco3)n2)cc1C | ? | 6% | -3% | 35µM* | · | · | 50µM*
CN(C)/C=C/C(=O)c1ccc(Br)cc1 | -4% | 2% | -1% | ? | · | · | -30%
C=Cc1ccccc1Br | · | 0%[201 µM] | 0%[201 µM] | · | · | · | ·
Cc1cc(O)ccc1N=Cc1c(C(F)(F)F)[nH][nH]c1=O | -10% | 6.3µM* | 32µM*[fluorescent] | 8.9µM* | 0%[114 µM] | 6.3µM* | -7%
COc1ccc2nc3ccccc3nc2c1N | ? | -27% | ? | -1% | · | · | ·
O=C(/C=C/c1ccco1)N(Cc1ccc(F)cc1)C1CCS(=O)(=O)C1 (centres undefined) | -5% | -5% | -1% | ? | · | · | -4%
Cc1cc2cc(C(c3nnnn3Cc3ccco3)N3CCc4ccccc43)c(=O)[nH]c2cc1C (centres undefined) | -24% | -7% | -9% | ? | · | · | -7%
Cc1ccccc1-n1c(C)cc(/C=N/Nc2ccc([N+](=O)[O-])cn2)c1C | -4% | -10% | -2% | 6% | · | · | ·
CC(=O)c1cccc(N(C(=O)c2cnccn2)C(C(=O)NCc2ccccc2)c2ccco2)c1 (centres undefined) | -3% | -15% | 2% | 40µM* | · | · | -8%
Cc1ccc2sc(NC(=O)c3ccc4c(c3)OCCO4)nc2c1C | -10% | -5% | -2% | · | · | · | ·
O=c1/c(=C/c2ccco2)sc2nc(-c3ccccc3Br)nn12 | -21% | -11% | ? | 16µM* | -12%[114 µM] | -6%[91.9 µM] | ?
Cc1ccc(S(=O)(=O)N(CC(=O)Nc2cccc(N(C)S(C)(=O)=O)c2)c2ccc(Cl)c(Cl)c2)cc1 | -12% | 0% | -4% | 7.1µM* | ? | 6%[91.9 µM] | -9%
O=C(O)Cc1c[nH]c2cccc(O)c12 | -4% | -2% | ? | 32µM* | · | · | -17%
Cn1c(NCCCCO)nc2c1c(=O)n(Cc1ccc(Cl)cc1)c(=O)n2C | -3% | 1% | -9% | · | · | · | ·
SMILES | BLM inh | TRb SRC2 PPI | TR SRC2 fluor cs | RECQ1 inh-1 | RECQ1 conf | ADP FP counter | RECQ1 inh-2
CC(C)Cn1c(=O)c2ccccc2n2c(CCC(=O)NC(C)c3ccccc3)nnc12 (centres undefined) | 2% | -5% | -13% | · | · | · | ·
O=C(O)Cn1c(-c2cccs2)cc2cc(Cl)ccc21 | 0% | -2% | 0% | · | · | · | ·
Cc1ccc(NC(=O)Cn2ccn(-c3ccc(F)c(F)c3)c(=O)c2=O)cc1C | -5% | 3% | -12% | · | · | · | ·
C=CCCCCCCCCCC | · | 4%[201 µM] | -2%[201 µM] | · | · | · | ·
CCCCCCC(C)(C)S | · | -1%[201 µM] | -6%[201 µM] | · | · | · | ·
O=C(O)c1cc(O)c2c(c1)[C@H]([C@H]1c3cc(C(=O)O)cc(O)c3C(=O)c3c(O[C@@H]4OC(CO)C(O)C(O)C4O)cccc31)c1cccc(O[C@@H]3OC(CO)C(O)C(O)C3O)c1C2=O (some centres undefined) | 3.2µM* | ? | 22µM*[quencher] | 2µM* | 2.8µM* | 7.1µM* | ·
Cc1ccccc1NC(=O)c1cccc(C(=O)Nc2ccccc2C)n1 | -1% | · | · | · | · | · | ·
O=C1NC(=S)S/C1=C\C=C\c1ccc([N+](=O)[O-])o1 | -14% | 0% | ? | 13µM* | ? | · | ·
Cc1cc(OCC(F)(F)C(F)(F)C(F)(F)C(F)(F)C(F)(F)C(F)F)nc(N)n1 | -21% | 0% | -2% | 28µM* | · | · | -20%
O=C(CCS(=O)(=O)c1ccc(Br)cc1)Nc1ccc(Br)cc1F | -8% | 9% | 0% | 35µM* | · | · | ?
Cc1cc(C)cc(NC(=O)C2CCC(CNS(=O)(=O)c3ccc4c(c3)C(C)(C)C(=O)N4C)CC2)c1 (centres undefined) | -3% | -2% | -3% | · | · | · | ·
COc1ccc(OCC(=O)Nc2nnc3n2CCS3)cc1 | -1% | -10% | 1% | · | · | · | ·
CCCCCCCC/C=C\CCCCCCCCCCCCC | · | -3%[201 µM] | -1%[201 µM] | · | · | · | ·
CCCn1c(-c2ccc(F)cc2)nc2c(NCCN(CC)CC)nc(C)nc21 | -9% | 1% | 1% | -8% | · | · | ·
CC(C)(C)c1ccc(S(=O)(=O)/C=C\C#N)cc1 | -6% | -2% | 1% | -10% | · | · | ·
